Screening data deposited in PubChem by National Center for Advancing Translational Sciences (NCATS).
This is a sample that favours compounds with a hit; in the whole collection about 22% have one here.
Cycloheximide cs = Cycloheximide Counterscreen for Small Molecule Inhibitors of Shiga Toxin; cell reporter, cycloheximide protein synthesis inhibition counterscreen; max response, %; 300,000 compounds, 12% hits; AID 2314, 2010; in the data active = max response mostly above about 13%, no sharp cut-off; inactive = mostly below about 14%; note: read at 38.3 µM for the half of the compounds with a filed dose; 0% is about no effect
Pf growth 96h = Primary qHTS for delayed death inhibitors of the malarial parasite plastid, 96 hour incubation. 320,000 compounds, 6.9% hits. P. falciparum luciferase reporter growth, 96 h. Potency, µM (doses to about 28.7 µM), for inactives: at the top dose activity change, negative = inhibition, hits mostly inhibitors; note: potency is the fitted concentration of half-maximal effect; % is set by controls: 0 for no effect and ±100 for the full control effect
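Cell-based qHTS: luciferase-tagged P. falciparum in erythrocytes (2% hematocrit, 0.05% parasitemia final) incubated with compounds for 96 hours, 37 C, 5% CO2; luciferase detection reagent then added and luminescence measured.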
Pf growth 48h = Primary qHTS for delayed death inhibitors of the malarial parasite plastid, 48 hour incubation | P. falciparum luciferase growth in erythrocytes, 48 h | Potency, µM (titrated, usually from 28.7 µM), inactives show at the top dose activity change, negative = inhibition, hits mostly inhibitors | 310,000 compounds, 5.9% hits | AID 504832, 2011; note: potency is the fitted concentration of half-maximal effect; % is set by controls: 0 for no effect and ±100 for the full control effect
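Erythrocytes infected with P. falciparum carrying an integrated firefly luciferase reporter (2% hematocrit, 0.1% parasitemia final) were exposed to compounds in RPMI 1640 with 0.5% Albumax at 37 C, 5% CO2. Growth inhibition was scored as reduced luminescence.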
LmPK inh = qHTS Assay for Inhibitors of Leishmania Mexicana Pyruvate Kinase (LmPK) | Q27686 | purified LmPK, Kinase-Glo ATP luminescence, 1 h | Potency, µM (highest dose often 57.5 µM), without a hit: top-dose activity change, negative = inhibition, most hits filed as inhibitors | 290,000 compounds, 0.37% hits; note: potency is the fitted concentration of half-maximal effect; % is set by controls: 0 for no effect and ±100 for the full control effect
Target sequence (Q27686 whole entry, looked up): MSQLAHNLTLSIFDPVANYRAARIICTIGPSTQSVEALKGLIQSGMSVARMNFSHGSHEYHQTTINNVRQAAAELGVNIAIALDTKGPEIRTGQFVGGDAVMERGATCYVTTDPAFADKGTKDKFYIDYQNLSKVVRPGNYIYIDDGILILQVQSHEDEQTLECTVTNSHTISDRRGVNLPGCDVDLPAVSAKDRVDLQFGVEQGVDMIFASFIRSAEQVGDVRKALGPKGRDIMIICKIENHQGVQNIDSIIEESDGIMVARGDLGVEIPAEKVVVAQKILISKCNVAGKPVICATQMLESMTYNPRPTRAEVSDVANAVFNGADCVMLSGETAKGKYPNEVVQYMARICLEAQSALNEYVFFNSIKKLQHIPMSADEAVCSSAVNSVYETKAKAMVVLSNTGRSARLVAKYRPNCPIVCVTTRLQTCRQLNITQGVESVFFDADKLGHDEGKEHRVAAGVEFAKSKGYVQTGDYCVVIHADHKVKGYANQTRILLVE
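Screened at intermediate enzyme activity to detect both inhibitors and activators: LmPK at 0.1 nM, with a 0.5 nM enzyme column as activation reference. PEP 0.5 mM, ADP 0.1 mM; ATP detected by luminescence after 1 h.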
Shiga toxin inh = A qHTS for Small Molecule Inhibitors of Shiga Toxin. Vero cells, Shiga toxin protein synthesis inhibition reporter. inhibition, % at 38.7 µM. 290,000 compounds, 9.2% hits; in the data active = inhibition mostly above about 28%, no sharp cut-off; inactive = mostly below about 43%; note: 0% is about no effect
Numbers without * were called inactive; u = inconclusive; x = not tested or not shown; ! = a repeat was not active; [ ] = remark or other dose. Unless noted, calls come from the whole dose curve; as a rule, active = well fitted inhibition curve with a large enough effect; inconclusive = small, poorly fitted or top-dose-only effect, or another doubt; inactive = no such curve, though single readings can be large or run the other way.

SMILES | Cycloheximide cs | Pf growth 96h | Pf growth 48h | LmPK inh | Shiga toxin inh
C=C1[C@@H](OC(C)=O)CC[C@]2(C)[C@@H]1C[C@@H]1C[C@H](OC(C)=O)C(C)=C([C@@H](OC(C)=O)[C@@H]2OC(C)=O)C1(C)C | -1.3 | 7.38µM* | 6.57µM* | -1.2% | -8.2
O=S(=O)(c1cnc[nH]1)N1CCN(C(c2ccc(F)cc2)c2ccc(F)cc2)CC1 | -3.9 | u | -11.7% | -0.5% | -0.8
CN(C)S(=O)(=O)c1cccc(C(=O)OCC(=O)Nc2sccc2C#N)c1 | 56.3* | x | 23.6% | 12.0% | 74.5*
CCOC(=O)c1[nH]c(C)c(C(=O)OCC(=O)N(C)C2CCS(=O)(=O)C2)c1C (centres undefined) | -1.6 | 3.8% | 6.5% | -1.1% | 21.2
Cc1nc(CNC(=O)c2cc(COc3c(F)cccc3F)on2)cs1 | 12.4 | 7.2% | 12.1% | -0.5% | 39.1
O=C(Nc1ccc(-n2nncc2-c2ccco2)cc1)c1cc2ccccc2oc1=O | 16.8 | 11.7µM* | 2.9% | 2.8% | 28.2
O=C1c2ccccc2C(=O)N1CCCc1nc(-c2ccncc2)no1 | -0.3 | 19.3% | -0.2% | 6.2% | 22.7
O=C(Nc1nnc(-c2ccco2)s1)C1CCN(S(=O)(=O)c2ccc(Cl)cc2)CC1 | -3.1 | -1.0% | u | 4.1% | -10.9
c1ccc(C(c2nnnn2C2CCCCC2)N2CCc3ccccc3C2)nc1 (centres undefined) | -2.3 | u | -7.1% | 1.6% | 31.6
COc1ccc(/C=N/NC(=O)c2cc3c(OC)ccc(OC)c3[nH]2)cc1O | 6.7 | u | 3.7µM* | u | 9.0
Cc1cc(/C=N/N2CCN(C)CC2)c(C)n1-c1ccc(Cl)cc1 | 2.0 | u | 11.7µM* | 4.5% | 8.6
O=C(CN1CCN(C(=O)c2c(F)cccc2F)CC1)Nc1ccccc1C(F)(F)F | 8.1 | -7.8% | 3.1% | 4.0% | 2.0
COc1ccc(OC)c(N(CC(=O)N2CCN(Cc3ccccc3)CC2)S(C)(=O)=O)c1 | -2.2 | u | u | -2.0% | 1.8
O=C(CSc1nnc2c(Cl)cc(Cl)cn12)N1CCN(c2ccc(F)cc2)CC1 | -2.3 | u | -13.8% | -2.4% | 6.8
O=c1c2ccccc2nc(/C=C/c2ccc(O)cc2)n1CCc1ccccc1 | 13.2 | u | u | -1.2% | 51.2
O=C(c1ccco1)N1CCN(Cc2ccc(F)cc2)CC1 | -1.0 | 22.2% | -0.1% | 1.5% | -6.2
Brc1ccc(CN2CCN(c3ccccn3)CC2)s1 | -3.3 | 19.6% | x | -0.5% | -10.9
CCCC1CC(C)(c2csc(Nc3ccc(OCC)cc3)n2)OC1=O (centres undefined) | 19.7* | u | u | 1.4% | 60.5*
O=C(O)c1ccccc1SCC(=O)N1CCc2ccccc21 | -1.4 | 118.3% | 114.7% | -6.7% | 1.7
O=S(=O)(c1ccc(Nc2ccc(-c3ccc4c(c3)OCCO4)nn2)cc1)N1CCCC1 | 54.2* | u | x | 1.7% | 35.5
Nc1cc(=O)nc(SCC(=O)NC2CCCCC2)n1-c1ccccc1 | 1.7 | -12.2% | 4.3% | -0.7% | 4.6
Cc1cccc(NC(=O)C2CCCN2/C=C/C(=O)C(F)(F)F)c1C (centres undefined) | -2.4 | 24.1% | 2.6% | -0.5% | -13.9
O=C(N/N=C/c1ccccc1)c1ccc2c(c1)OCO2 | 24.7 | u | 254.0% | -8.1% | 23.7
CCN(Cc1ccccc1)C(=O)CC(=O)N(CC)Cc1ccccc1 | -3.7 | 24.4% | -8.2% | -6.1% | -2.7
Cc1ccc(SCC(=O)Nc2ccccc2C(=O)O)cc1 | 28.8* | x | 59.2% | -29.0% | 116.6*
SMILES | Cycloheximide cs | Pf growth 96h | Pf growth 48h | LmPK inh | Shiga toxin inh
O=C(Nc1ccc(Br)cc1Cl)NC1CC1 | 9.0 | 5.5% | 43.0% | 0.5% | 8.4
COc1cc(C=C2C(=O)NC(=O)NC2=O)ccc1OS(=O)(=O)c1ccccc1[N+](=O)[O-] | 20.9 | u | 32.0% | 9.1% | 57.4*
O=C(CCCN1C(=O)/C(=C\c2ccccc2)SC1=S)Nc1ccc(O)cc1 | 26.1* | 2.6% | u | -4.0% | 2.9
COc1ccc(S(=O)(=O)N2CCCCCC2)cc1NC(=O)Cc1ccccc1 | -0.9 | -3.2% | u | 0.8% | -6.4
CC[N+](C)(CC)CCOC(=O)C1c2ccccc2Oc2ccccc21 | x | 10.4µM*! | 10.4µM*! | x | x
CN(C)CCCN(C(=O)c1ccc(S(=O)(=O)N2CCc3ccccc3C2)cc1)c1nc2c(F)cccc2s1 | 32.0* | -10.1% | u | -3.5% | -5.8
COC(=O)C1CCN(C(=O)COC(=O)c2ccc(OC)c(S(=O)(=O)N3CCCc4ccccc43)c2)CC1 | 32.4* | -5.4% | 0.5% | -8.8% | 55.3*
O=C1C2CC=CCC2C(=O)N1Cc1nnc(-c2ccc(Cl)cc2)o1 (centres undefined) | 26.0* | 36.2% | 0.0% | 2.7% | 69.9*
Cc1c(OC(=O)N(C)C)ccc2c1O/C(=C\c1ccco1)C2=O | 47.4* | 33.8% | 32.7% | 1.9% | 90.8*
C=CCn1c2ccccc2c2nnc(SCCCn3c(=O)[nH]c4ccccc43)nc21 | 1.3 | -11.3% | 13.1µM* | 1.1% | -6.1
Cc1cccc(/C=C/c2onc(C)c2S(=O)(=O)N2CCC(C(=O)N3CCCCC3)CC2)c1 | -1.7 | u | 9.28µM* | 14.0% | -5.4
CCN(CC)CCCn1c(SCC(=O)Nc2cccc(F)c2)nnc1-c1ccoc1C | -5.9 | -2.9% | -0.1% | 3.6% | -4.3
COc1ccc(CCNC(=O)CC2Nc3ccccc3NC2=O)cc1OC (centres undefined) | 1.8 | 1.47µM* | u | 4.0% | -16.2
c1ccc2sc(Sc3ncnc4sccc34)nc2c1 | 41.6* | 0.738µM* | 1.85µM* | -27.9% | 45.9*
COC(c1ccccc1)c1nnc(CCC(=O)NC2C3CC4CC(C3)CC2C4)o1 (centres undefined) | 9.4 | -0.9% | -29.6% | -1.0% | 3.3
O=C(NC(Cc1ccccc1)C(=O)O)/C(=C/c1ccc(Br)cc1)NC(=O)c1ccc(Br)o1 (centres undefined) | 0.3 | 18.5% | 7.5% | -7.1% | -32.2
NNC(=O)Cn1c(-c2ccccn2)nc2ccccc21 | 10.8 | 24.5% | 11.1% | 0.9% | 7.7
CCOC(=O)C(NC(=O)c1ccccc1)(Nc1cc(C)on1)C(F)(F)F (centres undefined) | -0.9 | 5.22µM* | 19.2% | 2.8% | -8.1
CCn1c([N+](=O)[O-])nc2c1c(=O)[nH]c(=O)n2C | 11.2 | u | -2.5% | -8.7% | 18.3
CCN(CCNC(=O)C1CCCN(c2ncnc3c2nc2n3CCCCC2)C1)Cc1ccccc1 (centres undefined) | -2.2 | 10.4µM* | u | 0.7% | 0.8
CC(=O)Nc1ccc(S(=O)(=O)Nc2cccc(-n3c(C)nc4ccccc4c3=O)c2)cc1 | x | 1.5% | u | x | x
Cc1cccc(-n2cnc(C(=O)NC3CCCCCC3)c2)n1 | 59.7* | 239.9% | 58.2% | -8.5% | 75.8*
